Data published in article PMC5540273 (PLoS ONE, 2017).

Each molecule was assayed on EGFR.
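Note: kd values determined as follow-up on hits from a single-replicate KINOMEscan panel screen.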

Point of comparison: `CS(=O)(=O)CCNCc1ccc(-c2ccc3ncnc(Nc4ccc(OCc5ccccc5)c(Cl)c4)c3c2)o1.Cl` [GW574783], Kd 0.82 nM. Against it:
- CS(=O)(=O)CCNCc1nc(-c2ccc3ncnc(Nc4ccc(OCc5cccc(F)c5)c(Cl)c4)c3c2)cs1.Cl [GW583340] — within 1.5-fold, 0.69 nM
- Cn1ccc2ncnc(Nc3ccc(Oc4cccc(Cl)c4)c(Cl)c3)c21 — 5.2-fold higher, 4.3 nM
- NC(=O)c1sc(-n2cnc3ccccc32)cc1OCc1ccccc1F [GSK1024306] — 1600-fold higher, 1300 nM
- O=C(CCO)NCCn1ccc2ncnc(Nc3ccc(Oc4cccc(C(F)(F)F)c4)c(Cl)c3)c21 — 2.8-fold higher, 2.3 nM
- OCCOCCn1ccc2ncnc(Nc3ccc(Oc4cccc(Cl)c4)c(Cl)c3)c21 — 10-fold higher, 8.5 nM
- Cl.c1ccc(Cn2ncc3cc(Nc4ncnc5ccccc45)ccc32)cc1 [GW273749] — 9.3-fold higher, 7.6 nM
- Clc1cc(Nc2ncnc3cc[nH]c23)ccc1OCc1ccccn1 — 10-fold higher, 8.4 nM
- Fc1cccc(COc2ccc(Nc3ncnc4cc[nH]c34)cc2Cl)c1 — 1.6-fold higher, 1.3 nM
- Cl.O=S(=O)(c1cccc(F)c1)c1ccc(Nc2ncnc3cc(Br)sc23)cc1Cl [GSK306886] — 74-fold higher, 61 nM
- COc1cc2ncnc(Nc3ccc(OCc4ccccc4Br)c(Cl)c3)c2cc1OC.Cl [GI261590] — 2.9-fold higher, 2.4 nM
- Cl.Fc1ccccc1COc1ccc(Nc2ncnc3ccc(-c4nnc(C(F)(F)F)o4)cc23)cc1Cl [GW424170] — 52-fold higher, 43 nM
- Oc1ccc2ncnc(Nc3ccc(OCc4ccccc4)cc3)c2c1 [GI262866] — 11-fold higher, 9.3 nM
- Fc1cccc(COc2ccc(Nc3ncnc4sc(-c5ccc[nH]5)cc34)cc2Cl)c1 [GW707818] — 3.2-fold higher, 2.6 nM
- COc1cc2c(Nc3cccc(NC(=O)c4ccccc4)c3)ncnc2cc1OCCCN1CCOCC1 [GSK223810] — 1700-fold higher, 1400 nM
- Cl.c1ccc(Cn2ccc3cc(Nc4ncnc5ccccc45)ccc32)cc1 [GW275568] — 6.1-fold higher, 5 nM
- N#Cc1ccc(Oc2ccc(Nc3ncnc4cc[nH]c34)cc2Cl)cc1 — 120-fold higher, 97 nM

Each molecule was assayed on EPHA3.

`CCn1c(-c2ccncc2)nc2cnccc21` [SB-735216] and `Cl.Cn1ccc(-c2cccc(Nc3ccnc4cc(-c5nccs5)ccc34)c2)n1` [GW525701] cannot be ordered by Kd: > 10000 nM for the first, > 10000 nM for the second.

For `O=c1cc(N2CCOCC2)nc2n(Cc3cccc(Cl)c3)ccn12` [GSK2296823], the Kd was > 10000 nM.
